Measurements published in PubChem BioAssay AID1347075 (National Center for Advancing Translational Sciences (NCATS), 2019).
Hit rate of the full screen: of about 400,000 compounds, about 5,500 (1.4%) were called active. Entries that show only a call come without a potency. Not shown: some 9% with an inconclusive outcome. Calls come from the whole dose curve; as a rule, active = well fitted cell-killing curve with a large enough effect; inconclusive = small, poorly fitted or top-dose-only effect, or effect the other way; inactive = flat fitted curve, though single readings scatter. For the sample, actives were picked, then their nearest neighbours and some compounds at random.

test: qHTS assay for MDR1-selective chemotherapeutics: Primary screen using the parental adenocarcinoma cell KB-3-1; details: KB-3-1 viability, CellTiter-Glo ATP luminescence, 72 h; series mostly up to 46.1 µM; note: nearly all actives have a fitted effect of over 60% in size
How it was run: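 Using CellTiter-Glo luminescence, growth of non-resistant KB-3-1 adenocarcinoma cells is assessed 72 h after pin-tool compound addition at 37 °C. Normalized responses across the concentration series yield fitted curves.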
Potency is the fitted concentration of half-maximal effect.

| SMILES | Potency |
| --- | --- |
| Cc1cc(C(=O)CSc2nc(N)cc(=O)[nH]2)c(C)n1-c1cccc(F)c1 | 5.8 µM (active) |
| CCN(CC)CCNCC(=O)Nc1ccc(Oc2ccccc2)cc1 | inactive |
| C=CCn1nc(C(=O)OCC)cc1-c1sc(NC(=O)c2ccccc2)nc1C | inactive |
| NC(N)=Nc1nc2ccc(Br)cc2c(=O)[nH]1 | inactive |
| CSc1cccc(NC(=O)CSc2ccccc2)c1 | inactive |
| CC1(C)Cc2ccccc2-c2c[nH]c(=O)n21 | inactive |
| COc1ccc(S(=O)(=O)n2nc(C)c(S(=O)(=O)N3CCCCCC3)c2C)cc1 | inactive |
| COCCn1c(CCC(=O)Nc2cc(C)ccc2C)nc2cccnc21 | inactive |
| Cn1c(-c2ccc(C(=O)c3ccccc3)s2)nc2ccccc21 | inactive |
| Cc1cccc(C)c1NC(=O)CNC(=O)c1c(C)nn(-c2ccccc2)c1C | inactive |
| CC1CN(C(=O)N2CCC(C(=O)NCc3ccco3)CC2)c2cc(Cl)ccc2O1 (stereo unspecified) | inactive |
| CCOC(=O)c1cc(-c2ccc(OC)c(S(=O)(=O)Nc3ccc(OC)cc3OC)c2)on1 | inactive |
| Cc1cccc(CNC(=O)c2cnc3sc(N4CCCCC4)nn3c2=O)c1 | inactive |
| O=S(=O)(NC1CC1)c1ccc(Cl)cc1 | inactive |
| O=C(COC(=O)c1cnc(Cl)c(Cl)c1)NCc1ccco1 | inactive |
| CCOC(=O)C1CCCN(C(=O)c2ccc(-n3ccc4ccccc43)s2)C1 (stereo unspecified) | inactive |
| O=C(CN1c2ccccc2S(=O)(=O)c2ccccc21)Nc1cccc(C(F)(F)F)c1 | inactive |
| Cc1ccc(CNC(=O)CN2CCN(Cc3ccc(Cl)cc3)C2=O)cc1 | inactive |
| Nc1cc(N2CCCCCC2)c2nonc2c1[N+](=O)[O-] | 11.6 µM (active) |
| Cc1ccc(N(C)C(=O)C2CCN(S(=O)(=O)c3ccc4c(c3)CCCN4C(=O)C3CCC3)CC2)cc1 | inactive |
| Cc1ccc(-n2c(SCC(=O)Nc3cccc(F)c3)nc3c(oc4ccccc43)c2=O)cc1C | inactive |

| SMILES | Potency |
| --- | --- |
| COc1ccc(CCNc2ncnc3onc(-c4ccc(Cl)cc4)c23)c(OC)c1 | inactive |
| CN(c1ccccc1)S(=O)(=O)c1cccc(NC(=O)Cc2ccc(Cl)cc2)c1 | 23.1 µM (active) |
| CCOC(=O)C1C(C)C(C(C)(C)C)N(S(=O)(=O)c2ccc(C)cc2)C1c1ccccc1 (stereo unspecified) | 23.1 µM (active) |
| Cc1ccc(C)c(NC(=O)CSC2=Nc3ccccc3N=C(c3ccc(F)cc3)C2)c1 | inactive |
| COc1cccc(CNC(=O)C2CCN(S(=O)(=O)c3ccc4c(ccn4C)c3)CC2)c1 | inactive |
| Cc1c(C(=O)Nc2ccccc2)sc2nc3n(c(=O)c12)CCCCC3 | inactive |
| COc1ccc(CN2C(=O)C(NC(=O)c3cccc(C)c3)(C(F)(F)F)N=C2c2ccccc2)cc1 (stereo unspecified) | inactive |
| Cc1oc2ccc(O)c(CN3CCCCC3)c2c1C(=O)Nc1cccc(C(F)(F)F)c1 | inactive |
| COc1cc(CNCCN(C)C)ccc1OCc1c(F)cccc1Cl | inactive |
| Cc1cc(NC(=O)c2cccc(Cl)c2)ccc1-c1cc2ccccc2oc1=O | inactive |
| COc1ccc(N(CC(=O)Nc2cc(OC)ccc2OC)S(=O)(=O)c2c(C)noc2C)cc1 | 18.4 µM (active) |
| COc1ccccc1NC(=O)c1cc(S(=O)(=O)NCCc2ccccc2)ccc1F | inactive |
| Cc1cccc(NC(=O)CSc2ncc(-c3ccccc3)[nH]2)c1C | inactive |
| CCCCNC(=O)c1cc(-c2ccc(Cl)c(Cl)c2)on1 | inactive |
| COc1cc(NC(=O)CCn2nc(C)cc2C)cc(OC)c1OC | inactive |
| Cc1cccc(-n2ccnc2SCC(=O)Nc2cc(C(F)(F)F)ccc2Cl)c1 | inactive |
| CC1=C(C(=O)Nc2ccccc2Cl)C(c2cccs2)n2ncnc2N1 (stereo unspecified) | inactive |
| O=C(CSc1oc(-c2ccco2)nc1S(=O)(=O)c1ccc(Cl)cc1)c1ccccc1 | inactive |
| Fc1ccc2[nH]c3c(N4CCN(Cc5ccc6c(c5)OCO6)CC4)ncnc3c2c1 | 18.4 µM (active) |
| COC(=O)c1cc(NC(=O)CCc2c(C)nc3c4c(C)cc(C)nc4nn3c2C)cc(C(=O)OC)c1 | inactive |
| COc1ccccc1Cn1c(CO)nc2ccccc21 | inactive |

| SMILES | Potency |
| --- | --- |
| COc1ccc(NC(=O)c2ccco2)cc1NC(=O)COc1ccc(C)c(C)c1 | inactive |
| COc1ccccc1/C=N\Nc1cc(C)nc(-n2nc(C)cc2C)n1 | 7.31 µM (active) |
| Cc1nc(N=C(N)N)nc2c(C)cccc12 | 10.3 µM (active) |
| CCOCCCNC(=O)c1c(NC(=O)Cc2coc3c(C)c(C)ccc23)sc2c1CCC2 | inactive |
| CCOC(=O)C1=C(CN2CCc3ccccc32)NC(=O)NC1c1ccc(Cl)cc1 (stereo unspecified) | inactive |
| O=[n+]1c2c(n([O-])c3cc(Br)ccc31)CCC2 | inactive |
| Cc1ccc(C(=O)Nc2cc3c(cc2N2CCCC2)n(C)c(=O)c(=O)n3C)cc1 | inactive |
| CSc1nc(N(C)NC(=O)c2cccc(C)c2)c2ccccc2n1 | 0.184 µM (active) |
| CCN1CCC(N(Cc2ccc(F)cc2)C(=O)Nc2cc(C)ccc2C)CC1 | inactive |
| COc1cccc(NC(=O)Cn2c(=O)cc(C)c3c(C)nn(-c4cccc(F)c4)c32)c1 | inactive |
| CC(C)C(=O)Nc1cccc(NC(=S)NC(=O)C(c2ccccc2)c2ccccc2)c1 | 20.6 µM (active) |
| COc1ccc(NC(=O)C(c2ccccc2)N2Cc3ccccc3C2=O)cc1 (stereo unspecified) | inactive |
| Nc1ccccc1N | inactive |
| CCC(C)(C)c1ccc(OCC(=O)N(C)C)c(C(C)(C)CC)c1 | 16.4 µM (active) |
| O=C(Cn1ncc(N2CCCC2)c(Br)c1=O)c1ccc(Cl)cc1 | inactive |
| CCCOC(=O)c1[nH]c2c(c1C)C(=O)CC(c1cccs1)C2 (stereo unspecified) | 0.651 µM (active) |
| CCOc1cc(NC(=O)CCl)c(OCC)cc1NC(C)=O | 18.4 µM (active) |
| CC(C)(O)C#Cc1ccc(CN2CCC(CO)(CCc3ccccc3)CC2)cc1 | inactive |
| Cc1oc(C)c2c(=O)cc(-c3ccc4c(c3)OCO4)cc(OC(=O)c3ccc(Cl)cc3)c12 | inactive |
